Experimental data published in PubChem BioAssay (NCI).
This is part of a sample that, as a whole, favours compounds with a hit. Of some 83,000 tested, about 20% had one in any assay.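 The endpoint reported here, percent growth, reads 100 for growth as untreated, 0 for no net growth and -100 for all cells dead.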 The source made the active and inactive calls. Rule for the calls: active = growth percent below 10; inactive = the rest.

Key:
Assay in all cases: NCI-60 one-dose screen, 48 h (100 = growth as untreated, 0 = no growth, -100 = all killed)
Conditions in all cases: 10 µM unless noted
NCI-H23 lung = test system: NCI-H23 lung
NCI-H226 lung = test system: NCI-H226 lung
NCI-H322M lung = test system: NCI-H322M lung
HOP-62 NSCLC = test system: HOP-62 NSCLC
NCI-H460 lung = test system: NCI-H460 lung
HOP-92 NSCLC = test system: HOP-92 NSCLC
A549/ATCC NSCLC = test system: A549/ATCC NSCLC
786-0 renal = test system: 786-0 renal
COLO 205 colon = test system: COLO 205 colon

Measured: growth

Cc1ccc(C(=O)Cc2ccccc2)c(O)c1
inactive: NCI-H23 lung 101% | NCI-H226 lung 102% | NCI-H322M lung 77.6% | HOP-62 NSCLC 104% | NCI-H460 lung 111% | HOP-92 NSCLC 87.3% | A549/ATCC NSCLC 102% | 786-0 renal 112% | COLO 205 colon 109%

N#Cc1c(-c2ccccc2)cc(-c2ccccc2)n(CCCCC(=O)O)c1=O
inactive: NCI-H23 lung 90% | NCI-H226 lung 91% | NCI-H322M lung 98.6% | HOP-62 NSCLC 90.9% | NCI-H460 lung 102% | HOP-92 NSCLC 93.7% | A549/ATCC NSCLC 94.7% | 786-0 renal 93.7% | COLO 205 colon 108%

O=C1CNc2cc(Cl)ccc2N1
inactive: NCI-H23 lung 96.7% | NCI-H226 lung 103% | NCI-H322M lung 106% | HOP-62 NSCLC 99.2% | NCI-H460 lung 109% | HOP-92 NSCLC 102% | A549/ATCC NSCLC 113% | 786-0 renal 109% | COLO 205 colon 106%

Cc1cc(C)c2c(N)c3cccc(C)c3nc2n1
active: NCI-H23 lung -28.6% | NCI-H226 lung -10.6% | NCI-H322M lung 0.65% | HOP-62 NSCLC -28.4% | NCI-H460 lung -1.3% | HOP-92 NSCLC -12.9% | A549/ATCC NSCLC -40.9% | 786-0 renal -3.97% | COLO 205 colon -18.2%

C1=C(Cc2ccccc2)n2cnc3ncnc(c32)S1
inactive: NCI-H23 lung 61.3% | NCI-H226 lung 53.7% | NCI-H322M lung 73% | HOP-62 NSCLC 39.9% | NCI-H460 lung 83.8% | HOP-92 NSCLC 56.6% | A549/ATCC NSCLC 87.3% | 786-0 renal 29.3% | COLO 205 colon 82%

COc1cccc(N2CCN(c3cccc(C)n3)CC2)c1
inactive: NCI-H23 lung 103% | NCI-H226 lung 105% | NCI-H322M lung 103% | HOP-62 NSCLC 87.7% | NCI-H460 lung 117% | HOP-92 NSCLC 79.2% | A549/ATCC NSCLC 95.6% | 786-0 renal 99.6% | COLO 205 colon 123%

COc1ccccc1NC(=O)c1sc2nc3c(cc2c1N)C(=O)CCC3
inactive: NCI-H23 lung 66.7% | NCI-H226 lung 76.2% | NCI-H322M lung 59.7% | HOP-62 NSCLC 100% | NCI-H460 lung 19.3% | HOP-92 NSCLC 37.5% | A549/ATCC NSCLC 34.2% | 786-0 renal 89.1% | COLO 205 colon 26.4%

COc1ccccc1-n1c(-c2ccc(O)cc2C)cn2c3c(=O)[nH]c(=O)n(C)c3nc12
inactive: NCI-H23 lung 91.6% | NCI-H226 lung 92.4% | NCI-H322M lung 113% | HOP-62 NSCLC 79.3% | NCI-H460 lung 93.1% | HOP-92 NSCLC 49.4% | A549/ATCC NSCLC 86.6% | 786-0 renal 72.2% | COLO 205 colon 102%

Cc1ccccc1NC(=O)N/C(N)=N/c1nc2ccccc2s1
inactive: NCI-H23 lung 31.8% | NCI-H226 lung 21% | NCI-H322M lung 39.2% | HOP-62 NSCLC 40.7% | NCI-H460 lung 11.7% | HOP-92 NSCLC 126% | A549/ATCC NSCLC 22.7% | 786-0 renal 30.7%
active: COLO 205 colon 6.68%

Clc1ccc2[nH]cc(-c3cncn3CCc3ccccc3)c2c1
inactive: NCI-H23 lung 45.6% | NCI-H226 lung 47.9% | NCI-H322M lung 65.5% | HOP-62 NSCLC 50.8% | NCI-H460 lung 68.5% | HOP-92 NSCLC 28% | A549/ATCC NSCLC 59.7% | 786-0 renal 62.9% | COLO 205 colon 44.3%

COc1cc(C2CC(C3C(=O)N(C)C(=O)N(C)C3=O)=NN2c2cc(Cl)cc(Cl)c2)cc(OC)c1OC (stereo unspecified)
inactive: NCI-H23 lung 93.5% | NCI-H226 lung 85% | NCI-H322M lung 104% | HOP-62 NSCLC 89.7% | NCI-H460 lung 94.5% | HOP-92 NSCLC 88.5% | A549/ATCC NSCLC 78.2% | 786-0 renal 99.6% | COLO 205 colon 99.7%

CC(=O)/C(=C/c1ccc(Cl)cc1)C(=O)c1ccccc1
inactive: NCI-H23 lung 88.6% | NCI-H226 lung 107% | NCI-H322M lung 101% | HOP-62 NSCLC 95.5% | NCI-H460 lung 99.7% | HOP-92 NSCLC 62.5% | A549/ATCC NSCLC 94.8% | 786-0 renal 93.9% | COLO 205 colon 111%

C[C@]12CCC(=O)C=C1CC[C@H]1[C@@H]3C[C@@H](O)[C@](O)(C(=O)CO)[C@@]3(C)C[C@H](O)[C@@]12F
inactive: NCI-H23 lung 110% | NCI-H226 lung 83.1% | NCI-H322M lung 128% | HOP-62 NSCLC 101% | NCI-H460 lung 93.4% | HOP-92 NSCLC 80.3% | A549/ATCC NSCLC 63.1% | 786-0 renal 111% | COLO 205 colon 103%

O=C(/C=C/c1c(-c2ccccc2)[nH]c2ccccc12)S(=O)(=O)c1ccccc1
inactive: NCI-H23 lung 73% | NCI-H226 lung 69.1% | NCI-H322M lung 93% | HOP-62 NSCLC 69.3% | NCI-H460 lung 43.8% | HOP-92 NSCLC 47.8% | A549/ATCC NSCLC 25.7% | 786-0 renal 74.4% | COLO 205 colon 80.6%

COc1cc(/C=C/C(=O)CC(=O)/C=C/c2ccc(OC(=O)C3C4CC5CC(C4)CC3C5)c(OC)c2)ccc1OC(=O)C1C2CC3CC(C2)CC1C3 (stereo unspecified)
inactive: NCI-H23 lung 104% | NCI-H226 lung 123% | NCI-H322M lung 92.9% | HOP-62 NSCLC 99.1% | NCI-H460 lung 120% | HOP-92 NSCLC 65.5% | A549/ATCC NSCLC 102% | 786-0 renal 104% | COLO 205 colon 110%

O=C1Nc2ccc(C(=O)O)c(O)c2C1=O
inactive: NCI-H23 lung 107% | NCI-H226 lung 104% | NCI-H322M lung 105% | HOP-62 NSCLC 97.4% | NCI-H460 lung 105% | HOP-92 NSCLC 97.3% | A549/ATCC NSCLC 96.9% | 786-0 renal 109% | COLO 205 colon 104%

Clc1ccc(C2=NN(c3ccc(Cl)cc3)C(c3cccc(Nc4ccnc5cc(Cl)ccc45)c3)C2)cc1 (stereo unspecified)
inactive: NCI-H23 lung 85.2% | NCI-H226 lung 88% | NCI-H322M lung 87.7% | HOP-62 NSCLC 69.4% | NCI-H460 lung 93.1% | HOP-92 NSCLC 88% | A549/ATCC NSCLC 70.9% | 786-0 renal 85.3% | COLO 205 colon 72.8%

CCN(CC)CCSc1ncnc2c1cnn2-c1ccc(S(N)(=O)=O)cc1
inactive: NCI-H23 lung 94.9% | NCI-H226 lung 92.9% | NCI-H322M lung 102% | HOP-62 NSCLC 98.4% | NCI-H460 lung 85.9% | HOP-92 NSCLC 50.9% | A549/ATCC NSCLC 84.7% | 786-0 renal 95.3% | COLO 205 colon 113%

Cc1cc2c(cc1C)[n+](Cc1ccc3ccccc3n1)cn2Cc1ccc2ccccc2n1
inactive: NCI-H322M lung 36% | A549/ATCC NSCLC 30.4% | 786-0 renal 11.2%
active: NCI-H23 lung 1.58% | NCI-H226 lung 9.61% | HOP-62 NSCLC 4.38% | NCI-H460 lung 0.342% | HOP-92 NSCLC -27.3% | COLO 205 colon -61.5%

Cc1n(Cc2ccc3ccccc3c2)cc[n+]1Cc1ccc2ccccc2c1
inactive: NCI-H226 lung 19% | NCI-H322M lung 48.9% | HOP-62 NSCLC 18% | A549/ATCC NSCLC 42.3% | 786-0 renal 34%
active: NCI-H23 lung 5.53% | NCI-H460 lung 9.12% | HOP-92 NSCLC -20.3% | COLO 205 colon -57.2%

CC1C(C)N(C(=O)CCl)c2ccccc2N1C(=O)CCl (stereo unspecified)
inactive: NCI-H226 lung 13.7% | A549/ATCC NSCLC 38.4%
active: NCI-H23 lung -61.1% | NCI-H322M lung 3.9% | HOP-62 NSCLC -67.3% | NCI-H460 lung -37.3% | HOP-92 NSCLC -40.7% | 786-0 renal -55.1% | COLO 205 colon -70.6%

CCOc1cc(CCNS(=O)(=O)c2ccc(C)cc2)c(C(C)=O)cc1OCC
active: HOP-92 NSCLC -5.84% [100 µM]
inactive: NCI-H23 lung 89.3% [100 µM] | NCI-H226 lung 81% [100 µM] | NCI-H322M lung 108% [100 µM] | HOP-62 NSCLC 96.6% [100 µM] | NCI-H460 lung 76.9% [100 µM] | A549/ATCC NSCLC 74.8% [100 µM] | 786-0 renal 74.9% [100 µM] | COLO 205 colon 95.9% [100 µM]

O=C(COc1ccc(/C=C2\Cc3ccccc3C2=O)cc1)c1ccc(Cl)cc1
inactive: NCI-H23 lung 89.2% | NCI-H226 lung 97.5% | NCI-H322M lung 123% | HOP-62 NSCLC 101% | NCI-H460 lung 101% | HOP-92 NSCLC 90.7% | A549/ATCC NSCLC 99.6% | 786-0 renal 102% | COLO 205 colon 117%

COc1ccc(-c2cc(-c3cccnc3)nc3sc(C(=O)Nc4ccccc4)c(N)c23)cc1OC
inactive: NCI-H23 lung 87.8% | NCI-H226 lung 77.2% | NCI-H322M lung 79.3% | HOP-62 NSCLC 84.3% | NCI-H460 lung 44.3% | HOP-92 NSCLC 24.9% | A549/ATCC NSCLC 74.2% | 786-0 renal 63.9% | COLO 205 colon 72.6%

O=C1NC(=S)S/C1=C\c1cc(Br)ccc1O
inactive: NCI-H23 lung 84.7% | NCI-H226 lung 91.4% | NCI-H322M lung 92.3% | HOP-62 NSCLC 81.6% | NCI-H460 lung 102% | HOP-92 NSCLC 75.7% | A549/ATCC NSCLC 107% | 786-0 renal 109% | COLO 205 colon 95%

O=C1C=CC(=O)N1c1ccccn1
inactive: NCI-H23 lung 102% | NCI-H226 lung 108% | NCI-H322M lung 110% | HOP-62 NSCLC 113% | NCI-H460 lung 106% | HOP-92 NSCLC 104% | A549/ATCC NSCLC 96.9% | 786-0 renal 105% | COLO 205 colon 112%

COc1cccc(-c2nc3cc(NC(=O)c4ccc(Cl)c(C#N)c4)ccc3o2)c1
active: NCI-H23 lung -18.8% | NCI-H322M lung -13.2% | NCI-H460 lung -21.4% | A549/ATCC NSCLC -26.7% | 786-0 renal -92.1%
inactive: NCI-H226 lung 76.1% | HOP-62 NSCLC 70.2% | HOP-92 NSCLC 26.5% | COLO 205 colon 28.9%

CC(=O)c1nn(-c2ccccc2)c(=Nc2ccccc2)cc1C
inactive: NCI-H23 lung 107% | NCI-H226 lung 98.1% | NCI-H322M lung 103% | HOP-62 NSCLC 91.7% | NCI-H460 lung 101% | HOP-92 NSCLC 55.2% | A549/ATCC NSCLC 99.7% | 786-0 renal 107% | COLO 205 colon 109%

O=C(N/N=C/c1cccc(O)c1O)c1ccccc1
inactive: NCI-H23 lung 28.2% | NCI-H226 lung 17.3% | NCI-H322M lung 13.9% | HOP-62 NSCLC 25.9% | 786-0 renal 22%
active: NCI-H460 lung 3.29% | HOP-92 NSCLC -4.33% | A549/ATCC NSCLC 6.43% | COLO 205 colon 5.29%
